PubChem BioAssay (Tox21)
Values joined by “and” are separate entries in the source; they are usually repeats but may differ in a detail not shown here. Identical values can stand only once. Records with an inconclusive call do not appear. Active and inactive are the calls of the source. Calls follow the shape of the dose curve; as a rule, active = well fitted activation curve with a large enough effect in the repeat runs; inconclusive = weak or mixed curves; inactive = flat fitted curve, though single readings scatter.

Experiment: A CellTox Green Cytotoxicity Assay to monitor cytotoxicity in HepG2 cells - 32 hour (AID 1224883); also: nearly all actives have a fitted effect of over 50% in size
Conditions: CellTox Green fluorescence; series mostly up to 76.8 µM; cytotoxicity increase: at the top concentration
Source text: National Center for Advancing Translational Sciences [NCATS]
NIH Chemical Genomics Center [NCGC]
U.S. Environmental Protection Agency [EPA]
National Institutes of Environmental Health Sciences [NIEHS]
National Toxicology Program [NTP]
Cell-based models are critical for drug discovery. Determining the natural cytotoxic effects resulting from test compounds is an essential research activity. A CellTox Green Cytotoxicity Assay to monitor cytotoxicity in real time of continues cell culture during 40 hours of the compound treatment was used to screen Tox21 10K library compounds in HepG2 cells. CellTox Green Cytotoxicity Assay is a nonlytic, homogeneous, biofluorescent method to measure cytotoxicity in cell culture after experimental manipulation. The assay system uses a proprietary asymmetric cyanine dye that is excluded from viable cells but preferentially stains the dead cell's DNA. […] Viable cells produce no appreciable increases in fluorescence. Therefore, the fluorescence signal produced by the binding interaction with dead cell DNA is proportional to cytotoxicity.
The mixture of HepG2 cell suspension and reagents were dispensed at 600cells/6 ul/well in 1536-well tissue culture treated black solid bottom plates using a Multidrop dispenser. After the assay plates were incubated at a 37 C/5% CO2 incubator for 5 hours, 23 nL of compounds dissolved in DMSO, positive and negative controls was transferred to the assay plate by a pintool work station. The plates were incubated at 37 C for 40 hours. The fluorescence intensity were measured at 0h, 8h, 16h, 24h, 32h and 40h time points using ViewLux plate reader during compound treatment.
% is scaled to controls: 0 for no effect and ±100 for the full control effect; potency is read from the fitted curve at half-maximal effect.

Row | SMILES | Potency | cytotoxicity increase
1 | O=C1C(Cl)=C(Cl)C(=O)C(Cl)=C1Cl | 21.8 µM (active) and 19.5 µM (active) | –
2 | [Cl][Hg][c]1ccccc1 | 2.45 µM (active) | –
3 | COP(=S)(OC)Oc1nc(Cl)c(Cl)cc1Cl | – | 6.07% (inactive)
4 | CC(Cc1ccccc1)N(C)Cc1ccco1 (stereo not given) | – | 5.78% [at 35.3 µM] (inactive)
5 | CCOC(=O)Cc1ccccc1 | – | -0.0453% (inactive)
6 | CO/N=C(\C(=O)OC)c1ccccc1CO/N=C(\C)c1cccc(C(F)(F)F)c1 | – | 0.14% (inactive)
7 | N#Cc1sc2c(=O)c3ccccc3c(=O)c=2sc1C#N | 13.8 µM (active) | –
8 | ClC1=C(Cl)[C@]2(Cl)[C@@H]3[C@H]4C[C@H]([C@@H]5O[C@H]45)[C@@H]3[C@@]1(Cl)C2(Cl)Cl | – | 0% (inactive)
9 | CCCC[N+]1(C)CCCC1 (tested in a mixture with another compound) | – | 2.34% (inactive)
10 | CC(C)C(Nc1ccc(C(F)(F)F)cc1Cl)C(=O)OC(C#N)c1cccc(Oc2ccccc2)c1 (stereo not given) | – | -0.883% (inactive)
11 | O=S1OCC2C(CO1)C1(Cl)C(Cl)=C(Cl)C2(Cl)C1(Cl)Cl (stereo not given) | 54.9 µM (active) | –
12 | CCC(C)c1cccc(C(C)CC)c1O (stereo not given) | 19.5 µM (active) | –
13 | c1ccc2c(c1)cc1ccc3cccc4ccc2c1c34 | 7.05 µM (active) | –
14 | O=C(O)CCCCCCNC1c2ccccc2CCc2ccccc21 | – | -0.924% [at 35.3 µM] (inactive)
15 | O=c1[nH]c(Cl)c(Cl)cc1Cl | – | 2.27% (inactive)
16 | ClC1(Cl)C2(Cl)C3(Cl)C4(Cl)C(Cl)(Cl)C5(Cl)C3(Cl)C1(Cl)C5(Cl)C24Cl (stereo not given) | – | 2.41% (inactive)
17 | CN(C)C(=S)SSC(=S)N(C)C | 309 nM (active) and 134 nM (active) | –
18 | N#CC(C#N)=NNc1cccc(Cl)c1 | 13.8 µM (active) | –
19 | O=C1C2(Cl)C3(Cl)C4(Cl)C(Cl)(Cl)C5(Cl)C3(Cl)C1(Cl)C5(Cl)C24Cl (stereo not given) | 24.1 µM (active) and 41.8 µM (active) | –
20 | O=C(Nc1ccc(F)cc1F)c1cccnc1Oc1cccc(C(F)(F)F)c1 | – | 8.49% (inactive)

Row | SMILES | Potency | cytotoxicity increase
21 | CC(C)(C)c1ccc(OP(=O)(Oc2ccccc2)Oc2ccccc2)cc1 | – | 0.966% (inactive)
22 | CN1CCc2cc(Cl)c(O)cc2[C@H]2c3ccccc3CC[C@@H]21 | – | -0.761% [at 35.3 µM] (inactive)
23 | CC(=O)[O][Pb]([c]1ccccc1)([c]1ccccc1)[c]1ccccc1 | 0.871 µM (active) | –
24 | Oc1ccc([C@H]2CNCc3c2ccc(O)c3O)cc1O | 26.8 µM (active) | –
25 | Oc1cc(Cl)cc(Cl)c1 | – | 9.64% (inactive)
26 | O=[N+]([O-])c1ccc(Cl)c(Cl)c1Cl | – | 11.8% (inactive)
27 | [Cl-].[Cl-].[Sn+2] | – | -0.703% (inactive)
28 | Fc1ccc(C(OCCN2CCN(CCCc3ccccc3)CC2)c2ccc(F)cc2)cc1 | 23.9 µM (active) | –
29 | Nc1ccccc1-c1ccccc1 | – | 9.41% (inactive)
30 | [O]=[Cr][O][Cr]=[O] | – | -4.63% (inactive)
31 | CC(C)=CC1C(C(=O)OC(C#N)c2cccc(Oc3ccccc3)c2)C1(C)C (stereo not given) | – | -13% (inactive)
32 | CCCCC(CC)COC(=O)OOC(C)(C)C (stereo not given) | – | -12.7% (inactive)
33 | CCN1CCC2(CC1)COc1cc3c(cc12)N(C(=O)c1ccc(-c2ccc(-c4nnc(C)o4)cc2C)cc1)CC3 | 45.2 µM (active) | –
34 | CC(C)N(C(=O)SC/C(Cl)=C/Cl)C(C)C | – | 12.6% (inactive)
35 | CCN(CC)C(=O)N[C@@H]1C=C2c3cccc4[nH]cc(c34)C[C@@H]2N(C)C1 | – | -3.59% [at 35.3 µM] (inactive)
36 | O=C(NC(=O)c1ccccc1Cl)Nc1ccc(OC(F)(F)F)cc1 | – | -0.0847% (inactive)
37 | Cc1ccc([N+](=O)[O-])[c]2c1[O][Hg]2 | 2.13 µM (active) | –
38 | O=C(O)[C@H](O)[C@@H](O)C(=O)O | – | -5.85% (inactive)
39 | O=NN(CCO)CCO | – | -0.536% (inactive)
40 | [O]=[Cr](=[O])([OH])[O][Cr](=[O])(=[O])[OH] | 12.4 µM (active) | –
